# According to PubChem BioAssay AID652048 (National Center for Advancing Translational Sciences (NCATS), 2013):
# In all, about 410,000 compounds went through this assay and about 2,400 (0.59%) were called active. The full list was thinned out, with actives kept by preference. A number with no mark means an inactive call. Rule as the data show it: active = max activation above about 30%; inactive = the rest.
# Biological target: D(3) dopamine receptor (Homo sapiens) (UniProt P35462)
# Test: qHTS of D3 Dopamine Receptor Agonist: qHTS; also: 0% is about no effect
# Conditions: D3R DiscoveRx beta-arrestin cells, luminescence, 90 min; stronger effect = higher value
# Text: D3 DARs represent a very important target for the treatment of several neuropsychiatric disorders. Indeed, one of the most promising therapeutic applications for the D3 DAR is in the area of addiction and related disorders. […] These findings have been observed with a number of addictive substances including cocaine, amphetamine, nicotine, and alcohol. […] Antagonism of the D3 DAR may also be therapeutic in the treatment of schizophrenia or psychosis. […] Since the D3 DAR is expressed in areas of the CNS associated with the control of mood and emotion, it has been hypothesized that selective antagonism of the D3 DAR may be effective in treating psychosis without inducing the motor side effects typically seen with D2 DAR antagonists.
# This part of the project aims to discover novel agonist.
# NIH Chemical Genomics Center [NCGC]
# NIH Molecular Libraries Probe Centers Network [MLPCN]
# Assay Submitter (PI): David Sibley, NINDS
# Freshly passaged cells are plated in 1536 well white, solid bottom plates at a density of 1500 cells/well in 3microl of complete media. After an overnight incubation at 37 degrees C in 5% CO2, cells are loaded with 23nl of test compound from the compound library (as well as dopamine controls) using a 1536 pintool and incubated at 37 degrees C for 90 minutes. Two microliters of DiscoveRx reagent is then added to all cells, and they are incubated for an additional 30 - 60 minutes at room temperature. Following incubation, luminescence is measured on a ViewLux CCD-based luminometer reader using a 20 sec exposure time.
# D(3) dopamine receptor (Homo sapiens), sequence (P35462 whole entry, looked up): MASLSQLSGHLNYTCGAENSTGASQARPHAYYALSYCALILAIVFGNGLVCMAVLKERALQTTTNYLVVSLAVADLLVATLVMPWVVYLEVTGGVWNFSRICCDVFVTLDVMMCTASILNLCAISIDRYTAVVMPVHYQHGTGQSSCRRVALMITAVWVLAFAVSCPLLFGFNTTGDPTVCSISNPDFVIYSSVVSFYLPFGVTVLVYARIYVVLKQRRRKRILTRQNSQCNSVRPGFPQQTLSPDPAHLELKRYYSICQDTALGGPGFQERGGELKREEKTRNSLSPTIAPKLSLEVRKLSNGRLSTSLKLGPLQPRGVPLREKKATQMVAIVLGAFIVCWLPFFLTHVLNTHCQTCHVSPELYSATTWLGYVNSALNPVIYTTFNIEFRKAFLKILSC
row,Structure (SMILES),max activation
1,COc1ccc(-n2nnc(-c3nsc(NC(=O)c4ccc(C)c(C)c4)n3)c2C)cc1Cl,41.8% (active)
2,N[C@H]1CN(c2c(F)cc3c(=O)c(C(=O)O)cn(C4C[C@H]4F)c3c2Cl)CC12CC2 (some centres undefined),-3.15%
3,CCCCN(CC)CCCNC(=O)c1nn(C)c2c1CSc1ccccc1-2,3.9%
4,Cc1cc(C)cc(NC(=O)N(C)Cc2ccccc2)c1,-3.6%
5,COc1ccc(C)cc1Nc1nc2ccccc2c2nnc(C)n12,8.25%
6,COc1ccc(Cl)cc1NC(=O)Cn1c(=O)c2ccccc2n2nncc12,-7.09%
7,O=C(CCn1ccc2cc(S(=O)(=O)N3CCCC3)ccc21)NCc1cccc(Cl)c1,-1.61%
8,CC(=O)Oc1ccccc1C(=O)Nc1ncc([N+](=O)[O-])s1,6.84%
9,CS(=O)(=O)NC(=O)CCC/C=C\C[C@H]1C(=O)C[C@@H](O)[C@@H]1/C=C/[C@H](O)COc1ccccc1,-14.2%
10,OC(COc1cccc2ccccc12)CN1CCN(c2ccccn2)CC1 (centres undefined),66.5% (active)
11,CC(C)(C)OC(=O)N1CCN(C(=O)c2[nH]c(C(F)(F)F)nc2-c2ccccc2)CC1,-1.11%
12,COc1ccc(CCNC(=O)c2cc(=O)c3c(C)cc(C)cc3o2)cc1OC,21.9%
13,Cc1cccc(NC(=O)c2nc[nH]c2C(=O)NCC(=O)OCc2ccccc2)c1,74.4% (active)
14,COc1cc(CNCCSc2nnnn2C)ccc1OCc1c(F)cccc1Cl,-12.1%
15,COC(=O)c1c(NC(=O)c2cc(=O)c3c(C)cc(C)cc3o2)sc2c1CCCC2,4.95%
16,Cc1ccccc1OCC(O)CN1CCN(c2ccccn2)CC1 (centres undefined),41.3% (active)
17,Cc1ccccc1C(=O)Nc1sc2c(c1C(=O)N1CCC(C)CC1)CCCC2,-2.21%
18,CN1CC[C@H](c2c(O)cc(O)c3c(=O)cc(-c4ccccc4Cl)oc23)[C@H](O)C1,6.48%
19,COC(=O)C1(S(=O)(=O)C2(C(=O)OC)CCCC2)CCCC1,31% (active)
20,COc1ccc(NC(=O)CCN2CCN(CCO)CC2)cc1,4.05%
21,COc1cc(C#Cc2ccc3cc(CCCO)oc(=O)c3c2)cc(OC)c1,41.1% (active)

row,Structure (SMILES),max activation
1,Nc1nc(/C(=C/CC(=O)O)C(=O)N[C@@H]2C(=O)N3C(C(=O)O)=CCS[C@H]23)cs1,4.45%
2,Cc1onc(-c2ccc(F)cc2F)c1C(=O)Nc1cccc(C(F)(F)F)c1,-14.1%
3,Cc1ccc2c(=O)c(C(=O)c3ccc(F)cc3)cn(CC(=O)NC3CCCCC3)c2n1,-2.6%
4,O=C(OCc1ccccc1)c1ccc(O)cc1,3.77%
5,CSc1ccc(/C=N\NC(=O)COc2ccc(Cl)cc2Br)cc1,32.8% (active)
6,COc1cc2c(cc1CNC[C@H]1O[C@@H](n3cnc(C(N)=O)n3)[C@H](O)[C@@H]1O)OCO2,4.9%
7,Fc1ccc(-c2nn(-c3ccccc3Cl)c3c2cnc2ccccc23)cc1,0.11%
8,CC(C)(C)C1C/C(=C/c2ccco2)C(=O)/C(=C/c2ccco2)C1 (centres undefined),-7.15%
9,CCCCn1c(SCC(=O)NCC2CCCO2)nc2ccc(N3CCOCC3)cc2c1=O (centres undefined),33% (active)
10,O=S(O)CNc1ccc(S(=O)(=O)c2ccc(NCS(=O)O)cc2)cc1,-10.5%
11,COc1ccccc1CNCc1ccc(C(=O)O)s1,6.32%
12,CC1=C(/C=C/C(C)=C/C=C/C(C)=C/C=C/C=C(C)/C=C/C=C(C)/C=C/C2=C(C)CCCC2(C)C)C(C)(C)CCC1,-12.4%
13,COc1ccc(-c2cn3c(n2)sc2cc(C(=O)Nc4ccc(F)cc4)ccc23)cc1,13.3%
14,CCc1cccc(NC(=O)CN(C)S(=O)(=O)c2ccc3[nH]c4c(c3c2)CCCC4)c1,-8.32%
15,CCCn1nc(C(=O)OCc2nc(N)nc(Nc3ccccc3C)n2)c2ccccc2c1=O,31.8% (active)
16,CCOc1cccc2sc(N3CCN(C(=O)C4CC4)CC3)nc12,-4.91%
17,Cc1ccc(C)c(N2CCN(C(=O)CCc3nc(-c4cccc(C(F)(F)F)c4)no3)CC2)c1,11.8%
18,O=C1c2cccc3cccc(c23)N1CN1CCN(c2ccccn2)CC1,7.73%
19,Cc1ccc(Cc2nc3ccccc3nc2SCC(=O)Nc2cccc(C(F)(F)F)c2)cc1,4.77%
20,CCOc1ccc(Nc2oc(/C=C/c3ccc(F)cc3)nc2C#N)cc1,-13.3%
21,Cc1c(NS(=O)(=O)c2cccc(C(=O)Nc3ccc(SC(F)F)cc3)c2)c(=O)n(-c2ccccc2)n1C,33.5% (active)

row,Structure (SMILES),max activation
1,CCC(=O)N1CCc2cc(S(=O)(=O)NC(C(=O)Nc3ccc(C(C)=O)cc3)C(C)C)ccc21 (centres undefined),-16.2%
2,Cc1cccc(N2CCN(C(=O)c3ccc4c(c3)CCN4S(=O)(=O)c3ccccc3)CC2)c1C,-0.325%
3,CCN(CCCNC(=O)c1c(C)oc2ncn(CC(C)C)c(=O)c12)Cc1ccccc1,-16.4%
4,O=c1c(=O)n(Cc2c(F)cccc2Cl)ccn1Cc1ccccc1,-9.07%
5,CCCOc1ccc(NC(=O)CC2C(=O)N(c3ccccc3)C(=O)N2Cc2ccco2)cc1 (centres undefined),8.76%
6,Cc1oc2c(F)c(F)c(F)c(F)c2c1S(=O)(=O)Nc1cccc(C(F)(F)F)c1,39.8% (active)
7,Cc1ccc(-c2nc3cccc(C)n3c2Nc2ccc3c(c2)OCCO3)cc1,-6.45%
8,COc1ccccc1NC(=O)c1sc2nc(C)c(C(=O)Nc3ccc(Cl)cc3)c(-c3ccc(Br)cc3)c2c1N,-10.3%
9,CCC(C)c1ccc(O)c(/C=N/O)c1 (centres undefined),-1.03%
10,CCOC(=O)c1c(NC(=O)c2cc(-c3ccc(Cl)cc3)on2)sc2c1CCCC2,-8.12%
11,Cc1ccccc1Nc1nn2c(=O)c3ccc(C(=O)NCCc4ccc(Cl)cc4)cc3nc2s1,4.22%
12,CC(C)(C)OC(=O)N1CCC(c2c(C(=O)N3CCN(c4cccc(Cl)c4)CC3)cnn2-c2cccc(Cl)c2)CC1,-9.63%
13,Cc1ccc2nc(CN3CCN(S(=O)(=O)c4ccc(C)c(C)c4)CC3)oc2c1,-11.8%
14,CO[C@H]1[C@@H](O)[C@H](N)[C@@H](O[C@H]2O[C@H]([C@H](C)N)CC[C@H]2N)[C@H](O)[C@@H]1N(C)C(=O)CN,4.34%
15,CCOC(=O)CSc1nnc(CNC(=O)c2cccs2)n1-c1cc(OC)ccc1OC,6.63%
16,Cc1ccc(S(=O)(=O)N2CCCc3cc(NS(=O)(=O)c4cc(C)ccc4C)ccc32)cc1,7.92%
17,O=C(Cn1nnc(-c2ccccc2)n1)N/N=C/c1ccc(-c2ccc(Cl)cc2)o1,34.9% (active)
18,O=C(O)CCCCC(=O)O,2.29%
19,Cc1cccc(C)c1NC(=O)NC1=CCCN1C,0.916%
20,O=P(O)(O)OC[C@H](O)CO,-12.8%
21,CS(=O)(=O)N1CCC(C(=O)N2CCN(c3ccccc3)CC2)CC1,6.05%

row,Structure (SMILES),max activation
1,COC(=O)c1ccc(NC(=O)CCc2c(C)nn(-c3ccc(N4CCCC4)nn3)c2C)cc1,-2.49%
2,Cc1ccc(-n2c(SCC(=O)Nc3ncc(Cl)cc3Cl)nc3ccccc32)cc1,39.8% (active)
3,Cc1c(C(=O)OC(C)C)sc(NC(=O)c2cccnc2)c1C#N,-1.22%
4,N#CCSc1nc2ccc(N3CCOCC3)cc2c(=O)n1CCc1ccccc1,3.32%
5,Cc1ccnc(SCCn2c(Br)nc3c2c(=O)[nH]c(=O)n3C)n1,5.98%
6,CCC(C)[C@@H](N)C(=O)O (some centres undefined),1.21%
7,Cc1c(NS(=O)(=O)c2cc(C(=O)NCCc3ccc(F)cc3)cc(Cl)c2Cl)c(=O)n(-c2ccccc2)n1C,0.49%
8,Cc1cccc(OCC(O)CN2CCN(CCN3C(=O)c4cccc5cccc(c45)C3=O)CC2)c1C (centres undefined),-7.59%
9,Cc1c(C=O)c2ccccn2c1C(=O)c1ccncc1,31.8% (active)
10,Cc1cc(OCC(=O)NCC(O)c2ccccc2)c2c(C)c(C)c(=O)oc2c1 (centres undefined),2.59%
11,CCc1ccccc1N1C(=O)CN(S(=O)(=O)CC)CC1(C)C(=O)NC1CCCCC1 (centres undefined),-18.4%
12,COc1ccc(CCn2ccc(O)c(Cc3ccc(Cl)cc3Cl)c2=O)cc1OC,-10.8%
13,COc1ccc2c(c1)c(=Cc1ccc(N(C)C)cc1)c1cc(-c3ccccc3)[n+](C)n12,1.19%
14,O=S(=O)(c1ccc2nc(NCc3ccccc3Cl)ccc2c1)N1CCCCC1,-23.2%
15,COc1cccc(CNC(=O)C2CCC(CNS(=O)(=O)c3cccs3)CC2)c1 (centres undefined),2.62%
16,O=C1CSc2ccc(S(=O)(=O)NCc3ccccc3)cc2N1,-4.53%
17,CCc1ccccc1NC(=O)CSc1nc(C)c(C(=O)Nc2ccccc2)c(-c2ccc(Cl)cc2)c1C#N,3.31%
18,COCOc1cc(O)c(C(=O)/C=C/c2ccc(OCOC)c(OCOC)c2)c(OCOC)c1,32% (active)
19,COc1ccc(N2CC(C(=O)NCCN3C(=O)S/C(=C\c4cccnc4)C3=O)CC2=O)c(OC)c1 (centres undefined),2.93%
20,O=C(Nc1cccc(C(F)(F)F)c1)c1cc(Br)cc(Br)c1O,0.389%
21,CCOC(=O)c1cc(OC(=O)c2ccccc2Cl)n(-c2ccccc2)n1,-8.96%
